# The full list was thinned out, with hits kept by preference.
# Shiga toxin inh = A qHTS for Small Molecule Inhibitors of Shiga Toxin. Vero cells, Shiga toxin protein synthesis inhibition reporter. inhibition, % at 38.7 µM. hit rate 9.2% among 290,000; in the data active = inhibition mostly above about 28%, no sharp cut-off; inactive = mostly below about 43%; note: 0% is about no effect
# LmPK inh = qHTS Assay for Inhibitors of Leishmania Mexicana Pyruvate Kinase (LmPK) | purified LmPK, Kinase-Glo ATP luminescence, 1 h | Q27686 | Potency, µM (series often up to 57.5 µM), inactives show top-dose activity change, negative = inhibition, most hits filed as inhibitors | AID 1721, 2009 | hit rate 0.37% among 290,000; note: potency is the fitted concentration of half-maximal effect; % is set by controls: 0 for no effect and ±100 for the full control effect
#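 qHTS format; LmPK 0.1 nM; substrates PEP 0.5 mM and ADP 0.1 mM. One-hour room-temperature incubation, then coupled luciferase luminescence; 0.5 nM enzyme wells mark activation.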
# TbPYK inhibitor = qHTS of Trypanosoma Brucei Inhibitors. TbPYK enzyme, Kinase-Glo Plus ATP luminescence, 45 min. Potency, µM (doses to about 76.8 µM), inactives show top-dose activity, negative = inhibition, usual class: inhibitors. hit rate 0.12% among 410,000. AID 624173, 2012; note: potency is the fitted concentration of half-maximal effect; % is set by controls: 0 for no effect and ±100 for the full control effect; nearly all actives have a fitted effect of over 50% in size
#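 Quantitative HTS: titrated library compounds versus trypanosomal pyruvate kinase in TEA buffer (pH 7.2) containing KCl, MgCl2, BSA and Tween-20. Reactions were initiated with ADP, 130 uM final. Kinase-Glo Plus luminescence was read after 45 min at RT.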
# Giardia FBPA inh = qHTS Assay for Inhibitors of Fructose-1,6-bisphosphate Aldolase from Giardia Lamblia; purified Giardia FBPA; Potency, µM (top dose mostly 59.6 µM), for inactives: at the top dose activity, negative = inhibition, most hits filed as inhibitors; A8B2U2; hit rate 0.71% among 290,000; note: potency is the fitted concentration of half-maximal effect; % is set by controls: 0 for no effect and ±100 for the full control effect; nearly all actives have a fitted effect of over 55% in size
# Target sequence (A8B2U2 whole entry, looked up): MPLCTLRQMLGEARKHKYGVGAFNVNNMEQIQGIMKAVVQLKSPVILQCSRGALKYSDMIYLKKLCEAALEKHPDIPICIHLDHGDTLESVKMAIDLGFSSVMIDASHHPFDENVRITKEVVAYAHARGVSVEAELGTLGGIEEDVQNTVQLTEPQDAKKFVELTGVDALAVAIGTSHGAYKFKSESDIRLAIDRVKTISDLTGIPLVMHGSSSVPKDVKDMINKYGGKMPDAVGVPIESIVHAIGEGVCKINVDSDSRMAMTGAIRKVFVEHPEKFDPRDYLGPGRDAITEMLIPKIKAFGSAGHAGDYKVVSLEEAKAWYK
#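 40 nM FBPA preincubated 10 min at RT with compound (up to 57.5 uM final), then substrate plus GAPDH/TPI/NAD/arsenate coupling and diaphorase/resazurin added. Fluorescence read after 20 min at RT, 525/598 nm.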
# Cycloheximide cs = Cycloheximide Counterscreen for Small Molecule Inhibitors of Shiga Toxin | cell reporter, cycloheximide protein synthesis inhibition counterscreen | AID 2314, 2010 | max response, % | hit rate 12% among 300,000; in the data active = max response mostly above about 13%, no sharp cut-off; inactive = mostly below about 14%; note: read at 38.3 µM for the half of the compounds with a filed dose; 0% is about no effect
# RE007 growth inh = qHTS Assay for Inhibitors of the HIV-1 protein Vpr; Potency, µM (top dose mostly 92.2 µM), for the others: at the top dose activity change, negative = less growth, hits mostly inhibitors; S. pombe RE007 Vpr strain, BacTiter-Glo ATP luminescence, 24 h; hit rate 0.21% among 360,000; active = well fitted falling curve with a large enough effect; inconclusive = small, poorly fitted or top-dose-only effect; inactive = no such curve, though single readings can be large or run the other way; note: potency is the fitted concentration of half-maximal effect; % is set by controls: 0 for no effect and ±100 for the full control effect; nearly all actives have a fitted effect of over 50% in size
#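 Fission yeast strain RE007, carrying one chromosomally integrated HIV-1 vpr copy, was seeded at OD 0.01 in PMG+AL medium with 23 nL pinned compound. After 24 h at 30 °C and 99% humidity, viability was read by BacTiter-Glo luminescence.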
# Numbers without * were called inactive; ? = inconclusive; . = no result shown; + = active, no number; [ ] = remark or other dose. Unless noted, calls come from the whole dose curve; as a rule, active = well fitted curve in the direction sought with a large enough effect; inconclusive = small, poorly fitted or top-dose-only effect, or another doubt; inactive = no such curve, though single readings can be large; an effect the other way counts as inactive or inconclusive.
SMILES,Shiga toxin inh,LmPK inh,TbPYK inhibitor,Giardia FBPA inh,Cycloheximide cs,RE007 growth inh
O=C(Oc1ccc2ccc(O)cc2c1)C1CCCCC1,-13.4,3.8%,-28.3%,?,1.2,21.2%
COCCc1ncc(CN2CCCCC2C(=O)Nc2ccc(Oc3ccccc3)nc2)cn1 (configuration not stated),-10.2,-6.9%,3.4%,.,-1.8,-17.0%
COc1ccc(C(=O)Nc2ccc(Nc3ccccc3)cc2)cc1OC,.,0.8%,-2.6%,-4.2%,6.6,-7.0%
CC(C=NNC(=O)C(=O)NN=CC(C)=Cc1ccccc1)=Cc1ccccc1,.,.,-3.3%,.,.,6.0%
Cn1nc(C(=O)Nc2cccc(C(F)(F)F)c2)c2ccccc2c1=O,-10.4,1.6%,-0.5%,-2.0%,-2.7,12.4%
O=C(Nc1ccc(Br)cc1F)c1cc(S(=O)(=O)NC2CCCCC2)ccc1F,.,.,-1.4%[15.4 µM],.,.,.
CCOc1ccccc1CNC(=O)Cn1cc2c(n1)-c1c(oc(C(=O)N3CCCC3)c1C)CC2,.,.,-8.8%,.,.,.
CCCc1nc2c(=O)n(C)c(=O)nc-2n(C)n1,-11.6,-1.1%,-19.9%,5µM*,-14.3,-13.9%
Fc1ccc(N/N=C/C=C/c2ccccc2)c(F)c1,34.3*,-1.9%,-5.5%,-3.3%,32.3*,9.4%
CCC(=O)OC1=CN(Cc2ccccc2)S(=O)(=O)c2ccccc21,.,.,-1.8%,.,.,.
CCN(CC)CCN(C(=O)c1ccco1)c1nc2ccc(Br)cc2s1,.,.,-1.0%,.,.,.
N#Cc1ccccc1NC(=O)C(=O)NCCc1csc2nc(-c3cccc(F)c3)nn12,.,.,4.1%,.,.,.
O=C(N/N=C/c1cccc(NC(=O)c2ccc(Cl)cc2)c1)c1cccc(O)c1,77.3*,1.0%,3.6%,-1.7%,26.4*,7.1%
N#Cc1ccc(CN2CCC3(CC2)CCN(S(=O)(=O)c2ccccc2)CC3)cc1,.,.,0.0%,0.4%,.,.
O=c1c2ccccc2nc(Cc2ccccc2)n1-c1ccccc1O,-15.6,1.3%,-0.7%,0.3%,5.0,24.9%
CCOC(=O)c1sc2nc(NC(=O)C(C)(C)C)sc2c1C,105.0*,1.3%,1.4%,-9.5%,35.7*,-2.5%
CCC(=O)c1ccc(/C=C/c2nc3ccccc3n2C)o1,66.7*,-23.5%,-14.1%,-10.6%,29.9*,-22.7%
CC(=O)N=C(N)Sc1nc2ccccc2[nH]1,67.3*,-4.2%,3.0%,-3.8%,48.2*,-27.2%
Cc1ccc(COC(=O)c2ccc(-c3nnn(Cc4ccc(C)cc4)n3)cc2)cc1,.,.,3.2%,.,.,.
Cc1ccc(OCC(=O)NC2CCCC2)c(C)c1,41.5,-1.6%,4.1%,0.3%,35.9*,-17.5%
Cc1nc(SC(C)C(=O)Nc2ccccc2Cl)cc(-c2ccccc2)n1 (configuration not stated),.,.,0.0%,.,.,.
O=C(COC(=O)c1ccccc1Br)NCCN1C(=O)CSC1=O,108.9*,2.0%,5.4%,-5.6%,19.7*,8.1%
CC(C)(C)c1ccc(OCc2nc(-c3ccccn3)no2)c(Br)c1,95.9*,2.1%,-4.6%,0.6%,84.5*,-1.6%
O=C(NCCc1ccccc1)c1ccc(-n2cnnn2)cc1,60.7*,-6.9%,3.3%,1.7%,46.7*,-4.5%
Clc1cccc(-c2nc(-c3ccccn3)no2)c1,15.8,10µM*,-22.8%,0.0%,16.2,?
SMILES,Shiga toxin inh,LmPK inh,TbPYK inhibitor,Giardia FBPA inh,Cycloheximide cs,RE007 growth inh
CCc1cc(C(=O)NCc2ccccc2)no1,.,.,-4.7%,.,.,.
O=C(NC(C(=O)c1ccccc1)N1CCCCC1)c1ccccc1 (configuration not stated),72.0*,-5.6%,2.6%,1.3%,33.1*,-2.5%
COc1ccc(-c2nnc(-c3ccc(F)cc3)o2)cc1,90.0*,-0.3%,4.8%,4.4%,47.7*,-16.9%
COc1ccc(-c2nnc(NC(=O)c3c(OC)cccc3OC)s2)cc1,33.4,2.9%,-0.2%,6.0%,0.8,-10.8%
O=C(Nc1nccs1)c1ccc(N2CCOCC2)c([N+](=O)[O-])c1,86.1*,-3.0%,-10.3%,.,50.2*,-6.0%
CC(Cc1ccco1)NC(=O)c1cccc(S(=O)(=O)N(C)C)c1 (configuration not stated),66.8*,-4.5%,0.3%,8.5%,30.3*,0.5%
